The whole screen tested about 2,100 compounds, of which about 260 (12%) were called active. Not shown: some 58% with an inconclusive outcome. The list shows a part of the results. A number with no mark means an inactive call. Calls come from the whole dose curve; as a rule, active = well fitted cell-killing curve with a large enough effect; inconclusive = small, poorly fitted or top-dose-only effect, or effect the other way; inactive = flat fitted curve, though single readings scatter.
test: Viability Counterscreen for Confirmatory qHTS for Inhibitors of ATXN expression; conditions: HEK-293 ATXN2-luc cells viability, CellTiter-Fluor, 24 h; activity change, negative = cytotoxicity: at the top concentration; note: nearly all actives have a fitted effect of over 50% in size
In short: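 Luminescence read-out (SteadyGlo, 5 min) followed a 30 min Gly-Phe-AFC (25 uM final) viability fluorescence read. ATXN2-luciferase reporter cells were exposed 24 h to a dilution series. Medium-only wells served as the 100% inhibition reference.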
Potency is the fitted concentration of half-maximal effect.

Row | SMILES | activity change, negative = cytotoxicity | Potency
1 | Cc1ccc2c(c1)-c1c(cnn1CC(=O)N1CCCN(Cc3ccccc3F)C1)CO2 | -26.7% | 
2 | C/C(=N\NC(=O)c1cccc2ccccc12)c1ccccn1 |  | 6.31 µM (active)
3 | CCN(CC)CCNC(=O)c1ccc(NC(=O)Cc2cccc3ccccc23)cc1 | -22.4% | 
4 | Oc1ccc(C2CNCc3sccc32)cc1O (stereo unspecified) | -19.8% [at 57.5 µM] | 
5 | CC(=O)C(C(C)=O)c1c(Cl)c(O)c(O)c2c(C(=O)c3ccccc3)coc12 |  | 12.6 µM (active)
6 | COc1cc(/C=N/Nc2ccc(Cl)c(C(=O)O)c2)ccc1OC(=O)c1ccco1 | 1.6% | 
7 | COc1cccc(OC)c1C(=O)OCC(=O)NC(=O)NCc1ccccc1 | -8.35% | 
8 | O=[N+]([O-])c1cc(Cl)c(O)c2ncccc12 |  | 11.2 µM (active)
9 | O=C(CN1C(=O)c2ccccc2S1(=O)=O)c1ccc(Cl)cc1Cl | -6.86% [at 57.5 µM] | 
10 | COc1cc(OC)c(OC)cc1/C=C1\CC(C)C/C(=C\c2cc(OC)c(OC)cc2OC)C1=O (stereo unspecified) |  | 17.8 µM (active)
11 | Cc1cc(Cl)c(C(=O)Nc2cccc(C(F)(F)F)c2)c(C)n1 | -20.8% [at 57.5 µM] | 
12 | CCOC(=O)c1c(NC(=O)COC(=O)Cn2cnc3ccccc32)sc(C)c1C | -16.8% [at 57.5 µM] | 
13 | COc1cc(/C=C/C(=O)Nc2ccc(OC)c(S(=O)(=O)N3CCOCC3)c2)ccc1OCC#N | -23% | 
14 | O=C(NNc1ccnc2cc(Cl)ccc12)C1CCCCC1 | -17% | 
15 | Cn1nnnc1Sc1ncnc2scc(Br)c12 |  | 20 µM (active)
16 | Cc1ccc(-c2ccc(/C=N/c3ncn[nH]3)o2)cc1Cl | -16.1% | 
17 | C=CCN(C(=O)CSc1nc2c(sc3ccccc32)c(=O)n1CCN(CC)CC)c1ccccc1 |  | 25.1 µM (active)
18 | Nc1c(C(=O)NCc2ccc3c(c2)OCO3)c2nc3ccccc3nc2n1CCCN1CCOCC1 | -24.5% [at 57.5 µM] | 
19 | CCCCC(=O)N(CCOC)c1nnc(-c2ccccc2C)s1 | -13.5% [at 57.5 µM] | 
20 | COc1ccc2nc(C)c3c(c2c1)OC(C(C)(Cl)Br)C3 (stereo unspecified) | -19.2% | 
21 | COCCCNCCCOc1ccc(Cl)cc1C(C)(C)C |  | 35.5 µM (active)
22 | Cn1cc(/C=C/c2cc[n+](C)cc2)c2cc(F)ccc21 | -9.68% [at 57.5 µM] | 
23 | Clc1ccc(CSc2ccc(-c3ccccn3)nn2)cc1 | -14.5% | 
24 | CCCNC(=O)c1ccc2c(=O)c(O)c(-c3ccc(F)cc3)[nH]c2c1 | -12.7% [at 57.5 µM] | 
25 | Cc1ccc(SCCC(=O)N/N=C/c2ccccc2O)cc1 | -12.1% | 
26 | CC(C)(C)c1ccc(OCCn2nc(C(=O)O)c3ccccc3c2=O)cc1 | -26.5% [at 57.5 µM] | 

Row | SMILES | activity change, negative = cytotoxicity | Potency
27 | CSCC[C@H](NC(=O)OC(C)(C)C)C(=O)N/N=C/c1cccc2cccnc12 | -27.5% [at 57.5 µM] | 
28 | Cc1ccc(-c2nc3cc(Br)cnc3nc2-c2ccc(C)cc2)cc1 | -4.19% | 
29 | CN1CCN(c2cc(-c3cc(O)c4ncccc4c3)ccn2)CC1 |  | 31.6 µM (active)
30 | CCn1c(COc2ccccc2C)nnc1SCC(=O)N1CCN(c2ccccc2)CC1 | -30% [at 57.5 µM] | 
31 | O=C(N/N=C\c1ccc([N+](=O)[O-])s1)c1cncc(Br)c1 |  | 11.2 µM (active)
32 | Cc1ccc2nc(-c3ccccn3)c(NC3CCCC3)n2c1 | -22.4% | 
33 | Cc1cc(C)cc(NC(=O)CSc2nc3[nH]ncc3c(=O)[nH]2)c1 | -5.78% | 
34 | CN(C)CCCN(C(=O)c1ccc(S(=O)(=O)N(C)Cc2ccccc2)cc1)c1nc2cc3c(cc2s1)OCO3 |  | 25.1 µM (active)
35 | CCCCOc1ccc(NC2=NC3(CCCC3)N=C(N)N2)cc1 | -22.7% [at 57.5 µM] | 
36 | COc1cccc(N2CCN(c3nc(-c4ccccc4C)cc(=O)[nH]3)CC2)c1 | -27.9% | 
37 | CNc1nc2c(N)ncnc2n1[C@H]1O[C@@H](CO)[C@H](O)[C@@H]1O | -9.92% | 
38 | Cc1nc(N2CCN(Cc3ccc4c(c3)OCO4)CC2)c2oc3ccccc3c2n1 | -27% | 
39 | CC[n+]1c(/C=C/c2c[nH]c3ccccc23)ccc2cc(C)ccc21 |  | 15.8 µM (active)
40 | Cn1c(/C=C/c2ccc(Cl)cc2)c([N+](=O)[O-])c(=O)n(C)c1=O |  | 22.4 µM (active)
41 | O=C(Nc1cccc2ccccc12)OC1C=CS(=O)(=O)C1 (stereo unspecified) | -11.5% | 
42 | COc1ccccc1-c1cc2nc(-c3ccccc3)cc(N3CCN(C(=O)c4ccoc4)CC3)n2n1 |  | 15.8 µM (active)
43 | O=C(Nc1cccc(S(=O)(=O)C(F)F)c1)c1ccc(Cl)c(S(=O)(=O)N2CCOCC2)c1 |  | 28.2 µM (active)
44 | Cc1cc(NC(=O)CSc2nccn2-c2cccc(C)c2C)no1 | -14.2% | 
45 | O=C(O)COc1ccc2oc3ccccc3c2c1 | 7.02% | 
46 | Cn1cccc1/C=N/N1CCN(Cc2ccccc2Cl)CC1 | -17.9% [at 57.5 µM] | 
47 | Oc1c(C(Nc2nccs2)c2ccc(C(F)(F)F)cc2)ccc2cccnc12 (stereo unspecified) |  | 15.8 µM (active)
48 | CCn1c2ccccc2c2cc(/C=N/n3cnnc3)ccc21 | -18.4% | 
49 | C=CCc1cccc(/C=N/NC(=O)CNc2ccccc2)c1O | -15.6% | 
50 | NC(=S)n1[nH]c(-c2ccc([N+](=O)[O-])cc2)c(N=Nc2cccc(Cl)c2)c1=O |  | 11.2 µM (active)
51 | NS(=O)(=O)c1ccc(NC(=O)COC(=O)c2c3c(nc4ccccc24)/C(=C\c2ccc4c(c2)OCO4)CCC3)cc1 | -16.4% [at 57.5 µM] | 
52 | Cc1cccn2c(Nc3ccccc3)c(-c3ccccn3)nc12 | -19% [at 57.5 µM] | 

Row | SMILES | activity change, negative = cytotoxicity | Potency
53 | NS(=O)(=O)c1ccc(N2N=C(c3ccc(Br)cc3)CC2c2ccc(F)cc2)cc1 (stereo unspecified) | -21.3% [at 57.5 µM] | 
54 | CC(=O)c1ccc(N2CCN(CC(O)COC(c3ccccc3)c3ccccc3)CC2)cc1 (stereo unspecified) | -7.3% | 
55 | Cc1sc2cc3c(c(C(=O)c4ccccc4)[n+]2c1C)-c1cccc2cccc-3c12 |  | 12.6 µM (active)
56 | Cc1ccc2nc(-c3ccccc3)nn2c1 | -10.1% | 
57 | CC(C)C(=O)NC(c1cccc([N+](=O)[O-])c1)c1ccc2cccnc2c1O (stereo unspecified) |  | 7.94 µM (active)
58 | COc1ccc([C@@]2(C(C)C)ON(c3ccccc3C(F)(F)F)C2=O)cc1 | -9.94% | 
59 | COc1ccc2c(Cl)c(C(=O)NN)sc2c1 | 8.74% | 
60 | O=S(=O)(c1ccc2nc(COc3ccc(Cl)cc3Cl)[nH]c2c1)N1CCOCC1 | 3.51% | 
61 | CCCCC(=O)OCC(=O)C1(O)Cc2c(O)c3c(c(O)c2C(OC2CC(NC(=O)C(F)(F)F)C(O)C(C)O2)C1)C(=O)c1c(OC)cccc1C3=O (stereo unspecified) |  | 15.8 µM (active)
62 | CCCCC/C=C/C1=CC(=O)C[C@H](c2ccc(OC)c(OC)c2)C1 | -22.6% [at 57.5 µM] | 
63 | NS(=O)(=O)c1ccc(Nc2nc(-c3ccc(F)cc3)cs2)cc1 | -8.41% | 
64 | Cc1ccc(OCC(=O)c2cc(C)n(Cc3cccs3)c2C)c([N+](=O)[O-])n1 | -23.1% [at 57.5 µM] | 
65 | COc1ccc2c(c1)C(SCC(=O)NCCc1ccc(Cl)cc1)CC(C)(C)O2 (stereo unspecified) | -8.85% | 
66 | C/[N+]([O-])=C\c1cccc(OCCN2CCN(c3ncc(C(F)(F)F)cc3Cl)CC2)c1 | -8.08% | 
67 | CCc1nc2ccccc2c(C(=O)OCC(=O)Nc2ccc(NC(C)=O)cc2)c1C | -22.7% | 
68 | Cc1cc(Cl)ccc1OCCCC(=O)NNC(=O)c1ccccc1O | -10.4% | 
69 | O=C(N/N=C/c1c(O)n(Cc2ccccc2)c(=O)c2ccccc12)c1cccnc1 | 9.53% [at 57.5 µM] | 
70 | Cn1nccc1C(=O)N1CCCC(C(=O)c2cccc3ccccc23)C1 (stereo unspecified) | -20.1% [at 57.5 µM] | 
71 | CN(C)CCNc1ncnc2c1sc1nc(N3CCCC3)c3c(c12)CC(C)(C)OC3 |  | 25.1 µM (active)
72 | CCOC(=O)c1ccc(N=c2sc(C(=O)OC)cc(=O)n2-c2ccc(C(=O)OCC)cc2)cc1 | -19.2% | 
73 | CC1(C)Cc2c(sc(NC(=O)c3ccc(C(=O)c4ccccc4)cc3)c2C(N)=O)C(C)(C)N1 |  | 28.2 µM (active)
74 | O=C1c2cccc3cc([N+](=O)[O-])cc(c23)C(=O)N1CCN1CCCC1 |  | 3.16 µM (active)
75 | CCN(CC)S(=O)(=O)c1ccc(NC(=O)Nc2cccc(C(F)(F)F)c2)cc1 | -22.7% | 
76 | CCn1c2ccccc2c2cc(NC(=O)COC(=O)c3ccccc3F)ccc21 | 2.58% | 
77 | CC(C)Nc1nc(-c2ccccn2)nc(-c2ccccc2)c1C#N | -20.8% [at 57.5 µM] | 
78 | CC(=O)NC(c1ccc(C)cc1)c1cc(Cl)c2cccnc2c1O (stereo unspecified) |  | 11.2 µM (active)

Row | SMILES | activity change, negative = cytotoxicity | Potency
79 | COc1ccccc1N1CCN(Cc2ccc(O)c3ncccc23)CC1 |  | 2.82 µM (active)
80 | COc1ccc(CN(C)C(=O)c2cccc(NC(=O)CC3SC(N4CCCCC4)=NC3=O)c2)c(OC)c1 (stereo unspecified) |  | 35.5 µM (active)
81 | C/C(=N\NC(=O)c1cc(-c2cccnc2)nc2ccccc12)c1ccc(O)cc1O |  | 11.2 µM (active)
82 | CCC(C)(C)c1ccc(OCCCC[n+]2ccc(C)cc2)c(C(C)(C)CC)c1 | -23.1% | 
83 | NC(=O)CC(NC(=O)Cc1ccc(Br)cc1)c1ccc(NC2CCCC2)c([N+](=O)[O-])c1 (stereo unspecified) | -17.4% | 
84 | CC1CCCCC1NC(=O)/C(C#N)=C/C=C/c1ccccc1[N+](=O)[O-] (stereo unspecified) |  | 2.82 µM (active)
85 | N#Cc1cc2cc3c(cc2nc1SCC(=O)N1CCOCC1)OCCO3 | -8.91% | 
86 | Nc1ccc(OC(=O)Nc2ccc(O)cc2)cc1 | -23.8% [at 57.5 µM] | 
87 | O=C(CC1Sc2ccccc2NC1=O)NNc1cccc(Cl)c1Cl (stereo unspecified) | -3.89% | 
88 | CCCCCCc1cc2cc(C(=O)Nc3ccccc3)c(=O)oc2cc1O | 14.7% | 
89 | OC1(c2ccc(Br)cc2)CCNCC1 | -4.89% | 
90 | CCOC(=O)Nc1ccc(N2CCOCC2)c(S(=O)(=O)Nc2ccc(Cl)cc2)c1 | -10.2% | 
91 | Cc1cc(=O)oc2c1c(C)nn2-c1cccc(Cl)c1 | -2.37% | 
92 | O=[N+]([O-])c1ccc(O)c(/C=N\N=C2c3ccccc3-c3ccccc32)c1 |  | 12.6 µM (active)
93 | c1ccc(COc2ncnc3c2ncn3CCCN2CCN(Cc3cccc4ccccc34)CC2)cc1 |  | 25.1 µM (active)
94 | O=C(Nc1cccc(Cl)c1)c1ccc2c(c1)SC1=NS(=O)(=O)CCN12 | -19.6% | 
95 | Cc1cc(C)c2nc(NNC(=O)c3ccc(S(=O)(=O)N4CC(C)CC(C)C4)cc3)sc2c1 (stereo unspecified) |  | 11.2 µM (active)
96 | Nc1ccn([C@@H]2O[C@H](CO)[C@@H](O)[C@@H]2O)c(=O)n1 | -10.9% | 
97 | CCn1c(CCC(=O)Nc2nc3c(s2)CCCC3)nc2cc(S(=O)(=O)N(C)C)ccc21 | -6.64% | 
98 | CCOC(=O)c1ccc(NC(=O)c2nc[nH]c2C(=O)N[C@H](C)c2ccccc2)cc1 | 1.71% | 
99 | O=C(CNc1cccc(C(F)(F)F)c1)Nc1cccc(S(=O)(=O)N2CCCC2)c1 | -24.1% [at 57.5 µM] | 
100 | Cn1cc(SCC(=O)Nc2nc3ccccc3s2)c2ccccc21 | -4.73% | 
101 | O=C(c1ccco1)N(CCCN1CCOCC1)c1nc(-c2ccc(Cl)cc2)cs1 | -12.7% | 
